About 8,600 (12%) of roughly 69,000 compounds showed an effect of 50% or more. For the sample, strong results were picked, then their nearest neighbours and some compounds at random.

The subject of the assay is Plasmodium berghei. The assay can be described thus: Screen against P. berghei liver stage (PbLuc), transformed with Luciferase, at 10uM. The class given is functional, HepG2. As to conditions: tested at 10 uM.
Turning to `CN(Cc1ccc(OC(F)F)cc1)C(=O)CS(=O)(=O)c1ccc(Cl)cc1`, the INHIBITION is given as 34.7%.
Next, `Cc1cccc(C(=O)N2C[C@@H]3CCN(C(C)C)C[C@@H]3C2)c1`: -38.1%.
Next, `CCSCCNC(=O)c1cnc(-c2ccccc2)nc1O`: 40.3%; `O=c1[nH]nc2c(N3CCC(NC4CCOCC4)CC3)nccn12`: 33.3%; `CC(=O)N1CCN(C(=O)Nc2ccccc2Cl)[C@H]2CS(=O)(=O)C[C@H]21`: 72%.
The result for `Cc1ccc(N2CCCN(C(=O)CC3C=CCC3)CC2)nn1` (configuration not stated) reads -0.113%; that for `CCNc1nc2cn(-c3ccc(C)c(C)c3)c(=O)c-2c[nH]1`, -31.1%; that for `CNc1cc(CNC(=O)c2ccnc(OC)c2)nc(-c2ccncc2)n1`, 32.3%.
For the compound `CCN1CC[C@]2(CN(C(=O)[C@H]3CCCO3)C[C@H]2c2ccccc2)C1=O`, the INHIBITION is 52.3%.
Next, `Cc1ccnc(C2CN(Cc3ccc(-c4ccccc4C(=O)O)o3)C2)n1`: 14.35%; `CC(C)CN1CCc2[nH]cnc2C12CCN(C(=O)c1cccnc1)CC2`: 16.6%.
Next, `O=C(c1cscn1)N1CC[C@@H]2[C@@H]1CCN2CC1CCOCC1`: -41%; `CC(=O)N1CCC2(C1)c1ccccc1S(=O)(=O)N2CCC(C)C` (configuration not stated): -61.6%.
The result for `CSCC(=O)N1CCOC(c2nc(C)n[nH]2)C1` (configuration not stated) reads 36.8%; that for `COc1ccc(CN2CCOC(CCc3ccnc(N)c3)C2)cc1` (configuration not stated), 87.1%; that for `O=C(NC1CCC1)[C@@H]1C[C@@H]2CCN(Cc3cccs3)C[C@@H]2O1`, 50%.
`Cc1ncnc2c1CCN(C(=O)c1ccncc1)CC2`: the INHIBITION was 19.5%.
Next, `CC(C)Oc1ncc(C(=O)N2CCC(N(C)C)CC2)cc1Cl`: 26.6%.
On to `Cc1cccc(Nc2cc(C)nc(C3CCCCN3CC(N)=O)n2)n1` (configuration not stated), for which the INHIBITION is 18.9%.
Next, `Cc1cc(NCc2ccc(CS(N)(=O)=O)cc2)nc(C)n1`: 11.8%; `CC(C)NC(=O)O[C@H]1COCCN(c2nc3ccccc3s2)C1`: -1.12%; `CC(=O)N1CCCC(c2ccc3sc(N)nc3n2)C1` (configuration not stated): 26.3%.
Next, `CCN1CCOCC12CCN(C(=O)c1ccsc1)CC2`: 42.1%.
For `CC(C)N1CCC(CC(=O)NC[C@H]2CCc3ccccc3O2)CC1`, the INHIBITION is on record as 7.4%.
As for `O=S(=O)(C1CC1)N1C[C@H](Oc2ccccn2)[C@H]2OCCC[C@H]21`, the INHIBITION stood at 15.4%.
The result for `OC(CN1CCN(Cc2cccc(F)c2)CC1)C1CC1` (configuration not stated) reads -16.5%; that for `CCc1noc(CN(C)C(=O)c2ccnc(OC3CCC3)c2)n1`, 55.4%.
The result for `CCc1n[nH]c(C2CN(Cc3nnc(C4CC4)n3C)CCO2)n1` (configuration not stated) reads -17.5%; that for `CSCC[C@H](NC(=O)CCn1ccc2c(Br)cccc21)C(=O)O`, -2.13%; that for `CC(C)c1nnc(CCC(=O)N2CCOC(c3cnccn3)C2)o1` (configuration not stated), 11.8%.
The result for `NC1(C(=O)NCCC2CN(Cc3ccco3)CCO2)CCCC1` (configuration not stated) reads 20%; that for `O=C(NC1CC1)N1CCc2ccc(=O)n(Cc3cccnc3)c2CC1`, 45.2%.
For the compound `COc1cc2c(cc1C(=O)N1CCCCC1c1ccccn1)CCC2` (configuration not stated), the INHIBITION was 11.6%.
Take `CC(C)(C)CN1CCC(c2nnc(Cn3ccnc3)n2C2CC2)CC1`: the INHIBITION was 38%.
The result for `Cc1ccc(C(=O)N2CCC3(CC2)COC(COc2cccnc2)C3)o1` (configuration not stated) reads 3.69%.
`CCc1cc(N2CCC(n3cc(C(=O)NC4CC4)nn3)CC2)ncn1`: the INHIBITION came to 89.3%.
Next, `Cc1cc(C(F)(F)F)nc(CNC(=O)C2CCCCCN2C)n1` (configuration not stated): 54.5%; `CCOc1ccc(Br)cc1-c1cc(N)[nH]n1`: -21.3%.
Next, `COc1ccccc1C1=NOC(CC2(C(=O)NC(C)C)CCOCC2)C1` (configuration not stated): -29.8%; `CC(=O)N1CCO[C@@H]2CN(C(=O)NCc3ccccc3)CC[C@@H]2C1`: 51.2%; `O=C(C1CCCO1)N1CCCC2(CCN(c3cccnc3)CC2)C1` (configuration not stated): 29.5%.
`O=S(=O)(NC1=NCN(CCc2cccs2)CN1)c1ccc(Cl)cc1`: the INHIBITION is 17%.
For the compound `O=C(Nc1ccccc1)N1C[C@@H]2CC[C@H]1CN(Cc1ccccc1)C2`, the INHIBITION is reported as 32.5%.
The result for `COc1cc(NC2CCCN(c3ncccc3C#N)C2)cc(OC)c1` (configuration not stated) reads 42.1%; that for `CN1CCc2ccc(NCc3cccs3)cc2C1=O`, -99.6%.
The result for `COC(C)c1cccc(NCc2cccc(O)c2)c1` (configuration not stated) reads -52.4%.
`CN(C(=O)c1cccc(NCc2cccs2)c1)C(C1CC1)C1CC1`: the INHIBITION is recorded as 64.8%.
The result for `CN(C(=O)c1cccc(NCC(=O)O)c1)C(C1CC1)C1CC1` reads 44.8%.
Next, `COC(C)c1cccc(NCc2ccsc2)c1` (configuration not stated): 32.8%.
The result for `COC(C)c1cccc(NCc2cccs2)c1` (configuration not stated) reads 50.1%; that for `Cc1n[nH]c2nc(-c3cccc(Cl)c3)cc(C(=O)O)c12`, -1.99%; that for `O=C1CC2(CCSC2)C(=O)N1Cc1coc(-c2ccc(F)cc2)n1` (configuration not stated), -19.7%.

The values are drawn from ChEMBL document CHEMBL4513216, “Probing the Open Global Health Chemical Diversity Library for Multistage-Active Starting Points for Next-Generation Antimalarials” (ACS Infect Dis, 2020).
